Hits are enriched below; roughly 1.8% of the tested compounds scored in any of these assays.
KAT2A inh: inhibitors of human GCN5L2 histone acetyltransferase | Q92830 | GCN5L2 HAT assay, ThioGlo1 CoA-SH fluorescence | Potency, µM (series often up to 58.9 µM), without a hit: at the top dose activity change, negative = inhibition, usual class: inhibitors | actives 0.21% (n = 390,000); note: % is set by controls: 0 for no effect and ±100 for the full control effect
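GCN5L2 (20 nM) in 50mM HEPES pH 7.5, 0.1mM EDTA, 0.01% Tween-20 preincubated 15 min with compounds at room temperature. Reaction started with H3(1-25) 75uM, acetyl-CoA 70uM, ThioGlo1 50uM; CoA-thiol fluorescence (Ex340/Em540) read at 0 and 20 min.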
HEK293 tox: cytotoxicity counter-screen for GLP-1 receptor inverse agonists | HEK293 cAMP-luciferase reporter cells, luminescence, 24 h | Potency, µM (highest dose often 38.3 µM), without a hit: at the top dose activity change, negative = inhibition, most hits filed as inhibitors | actives 0.13% (n = 410,000) | AID 624418;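 note: loss of luciferase light is scored as toxicity; % is set by controls: 0 for no effect and ±100 for the full control effect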
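MLSMR compounds, 24 hr on cells at 37 deg C/5% CO2; luminescence after luciferase reagent (12 min RT). Inhibition counted as the undesired cytotoxic outcome.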
GLP1R inv ag: inverse agonists of human GLP-1 receptor. P43220. HEK293 GLP-1R CRE-luciferase, luminescence, 24 h; GLP-1R form is constitutively active. Potency, µM (titrated, usually from 38.3 µM), inactives show at the top dose activity change, negative = inhibition, usual class: inhibitors. actives 1.6% (n = 410,000); note: % is set by controls: 0 for no effect and ±100 for the full control effect; nearly all actives have a fitted effect of over 55% in size
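Using stably transfected HEK293 (constitutively active GLP-1R, cAMP-luciferase reporter), compounds were incubated 24 hr and luciferase measured by luminescence.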
GLP-1R agonist: agonists of human GLP-1 receptor; HEK293 GLP-1R CRE-luciferase, luminescence, 4-6 h; cells express a hypersensitive GLP-1R form; actives 0.007% (n = 380,000); Potency, µM (series often up to 45.6 µM), inactives show at the top dose activation, most hits filed as activators; P43220; note: % of control where 0% means no effect
RGS4 inh: inhibitors of human regulator of G protein signaling 4 | AID 504845 | P49798 | actives 0.039% (n = 390,000) | Transcreener GDP fluorescence polarization, RGS4-accelerated GTP hydrolysis | Potency, µM (top dose mostly 114 µM), without a hit: at the highest dose activity change, negative = inhibition, actives largely listed as inhibitors; note: % is set by controls: 0 for no effect and ±100 for the full control effect; nearly all actives have a fitted effect of over 75% in size
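MLSMR compounds (23 nl, pin-transferred) preincubated 10 min at room temperature with a 500nM (2x) first reagent, then RGS4 at 900nM (2x) plus Transcreener GDP mix added; fluorescence polarization (620/688 nm) read before and after 90 min at 30 °C.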
PTHR1 agonist: agonists of human PTHR1 parathyroid hormone receptor. Q03431. HEK293 GP2 PTHR1 cells, GloSensor cAMP luminescence, 1 h. Potency, µM (series often up to 115 µM), without a hit: at the top dose activation, usual class: activators. actives 0.075% (n = 410,000). AID 743266; note: nearly all actives have a fitted effect of over 55% in size
Target sequence (Q03431 whole entry, looked up): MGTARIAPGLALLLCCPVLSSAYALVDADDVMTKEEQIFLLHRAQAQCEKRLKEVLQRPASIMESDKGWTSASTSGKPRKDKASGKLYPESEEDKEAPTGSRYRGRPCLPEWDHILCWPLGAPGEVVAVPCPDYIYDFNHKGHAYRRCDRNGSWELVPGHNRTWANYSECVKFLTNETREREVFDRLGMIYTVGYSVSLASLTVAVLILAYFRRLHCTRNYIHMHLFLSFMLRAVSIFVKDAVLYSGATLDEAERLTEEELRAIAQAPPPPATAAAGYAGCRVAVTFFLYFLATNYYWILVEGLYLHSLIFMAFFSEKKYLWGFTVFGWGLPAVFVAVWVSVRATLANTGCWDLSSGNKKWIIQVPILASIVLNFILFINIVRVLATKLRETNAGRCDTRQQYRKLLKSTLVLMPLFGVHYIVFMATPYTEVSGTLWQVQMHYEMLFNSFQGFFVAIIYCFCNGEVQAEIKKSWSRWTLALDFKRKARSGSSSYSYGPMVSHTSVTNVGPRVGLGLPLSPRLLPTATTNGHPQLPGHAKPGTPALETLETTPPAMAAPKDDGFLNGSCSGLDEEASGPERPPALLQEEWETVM
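HEK-293-derived GP2 cells expressing PTHR1 and a GloSensor cAMP reporter, 3,000/well, plated overnight, given luciferin plus IBMX (each 0.5 mM as added) for 1 h at 37 °C, then compound for 1 h at 37 °C. Luminescence was read after 15 min at room temperature.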
Starred values were filed as active, the others as inactive; i = inactive; ? = inconclusive; · = not tested or not shown; [ ] = another dose, or the depositor's remark. Calls come from the whole dose curve; as a rule, active = well fitted curve in the direction sought with a large enough effect; inconclusive = small, poorly fitted or top-dose-only effect, or another doubt; inactive = no such curve, though single readings can be large; an effect the other way counts as inactive or inconclusive. Potency is the fitted concentration of half-maximal effect.

SMILES	KAT2A inh	HEK293 tox	GLP1R inv ag	GLP-1R agonist	RGS4 inh	PTHR1 agonist
COC(=O)c1cccnc1-n1c(=O)c2cccnc2n(CC(=O)Nc2cccc(C)c2)c1=O	-3%	0%	4%	·	-1%	-16%
CN(C(=O)c1ccc(-c2ccccc2)cc1)C1CCCCC1	·	1%	10µM*	19%	11%	i
CCN(CC)CCNC(=O)c1ccc(NC(=O)c2cn(-c3ccc(F)cc3)nc2-c2cccc(OC)c2)cc1	-3%	?	8.9µM*	7%	?	i
CCN(C(=O)c1cc2c(s1)-c1c(C)cccc1OC2)c1cc(C)ccc1C	-13%	32%	11µM*	·	7%	i
CC1CC(C)CN(c2oc(Cc3ccccc3)nc2C#N)C1 (stereo not given)	-2%	106%	11µM*	13%	14%	-32%
COc1cccc(CCN2CCC(CNS(=O)(=O)c3cc(-c4cc(C)no4)ccc3OC)CC2)c1	?	?	?	5%	2%	-31%
CCOc1ccc(CCNC(=O)Cn2ncn3nc(-c4ccc(OC)cc4)cc3c2=O)cc1OCC	-6%	3%	13%	-3%	-26%	i
Cc1ccc(S(=O)(=O)N2CCC(C(=O)Nc3cc(C(F)(F)F)ccc3N3CCOCC3)CC2)cc1C	-13%	-10%	13µM*	6%	-30%	-1%
CC1CCN(C(=O)CSc2nc(C3CC3)nc3ccccc23)CC1	-9%	-5%	?	22%	-1%	-15%
C/C(=N\NC(=S)Nc1cccc(C)c1)c1cccc(N)c1	19%	?	12%	14%	-4%	i
O=C(NC(=S)Nc1ccc(N2CCCCC2)c(Cl)c1)c1cccs1	·	2.8µM*	0%	-4%	-28%	-26%
CCCC[C@@H]1CCCO[C@@](C(=O)NCCN2CCOCC2)(C(F)(F)F)C1	·	·	·	·	6%	·
CC(=O)c1c(N2CCN(C)CC2)nc(=S)n(Cc2ccccc2)c1C	0%	-4%	18%	-1%	4%	0%
COc1ccc(CC2(CO)CCN(Cc3cc4ccccc4o3)CC2)cc1	-5%	-3%	10µM*	25%	8%	-26%
O=C(NC1CCCCC1)N1CCN(C(c2ccccc2)c2ccccc2)CC1	-6%	18%	4µM*	4%	6%	?
Cc1ccc(N2C(=O)N(CC(=O)C(C)(C)C)c3ccccc3S2(=O)=O)cc1	-6%	·	·	·	·	·
CNC(=O)c1c(NC(=O)c2ccc(S(=O)(=O)N3CCCc4ccccc43)cc2)sc2c1CCN(C)C2	4%	3%	4.5µM*	14%	?	-1%
COc1cccc(-c2cc(C(F)(F)F)nc(NCc3ccco3)n2)c1	-10%	-2%	?	8%	?	-1%[57.5 µM]
C/C(=N\Nc1ccc(C(=O)O)cc1)c1ccc(S(=O)(=O)NCc2ccco2)cc1	-14%	-4%	22%	-5%	-14%	i
Cc1ccc(S(=O)(=O)N2CCOC2C(Cl)(Cl)Cl)cc1 (stereo not given)	-10%	3%	10µM*	1%	12%[11.4 µM]	-10%
COc1cccc(C(=O)Oc2c(Br)cc(Br)cc2/C=N/NC(=O)c2cc(C)[nH]n2)c1	-2%	-1%	6.3µM*	0%	21%	i
CCCn1nnc(NC(=O)c2ccc(-c3cccc(Cl)c3)o2)n1	-10%	?	-28%	-3%	6%	-18%
O=C(CN1C=NS(=O)(=O)c2ccc(C(F)(F)F)cc21)Nc1cccc(C(F)(F)F)c1	-2%	8%	1%	-5%	?	-7%
CCn1c2ccccc2c2cc(NC(=O)Cc3ccc(S(=O)(=O)N4CCOCC4)s3)ccc21	-5%	-22%	10µM*	-9%	-30%	i
COc1ccc(Nc2c3c(nc4ccc(NC(=O)/C=C/c5cccc(OC)c5OC)cc24)CCCC3)cc1OC	-11%	?	?	·	?	i
SMILES	KAT2A inh	HEK293 tox	GLP1R inv ag	GLP-1R agonist	RGS4 inh	PTHR1 agonist
CCOC(=O)C1=C(C)N(CC)C(=S)NC1c1ccc(Cl)cc1 (stereo not given)	-2%	?	10µM*	2%	-6%	-30%
c1ccc(CN2CCC(Nc3nc(-c4cccs4)nc4ccccc34)CC2)cc1	-11%	?	7.1µM*	-4%	5%[56.9 µM]	i
OC(CNC1CCCC1)COc1ccc(-c2ccccc2)cc1 (stereo not given)	-8%	10%	8.9µM*	1%	21%	-31%
Cc1cccc(N(CC(=O)NC2CCCC2)C(=O)c2nsc(Cl)c2Cl)c1C	24%	0%	?	8%	-5%	-1%
CC(=O)Nc1nnc(-c2ccc3c(c2)CCCC3)o1	-3%	?	?	-5%	7%	-24%
O=C(Nc1ccc(Oc2ccccc2)nc1)C1CCN(Cc2ccccc2)CC1	-7%	-27%	11µM*	-3%	-21%	i
CCOC(=O)Cc1csc(NC(=O)CSc2nnnn2-c2ccc(C)cc2C)n1	-2%	-19%	6.3µM*	-2%	-14%[11.4 µM]	-1%[57.5 µM]
O=C(NCc1nc(-c2ccc(C(F)(F)F)cc2)no1)c1cccs1	-22%	-20%	10µM*	-1%	?	-48%
CN1CCN(C(CNC(=O)C(=O)Nc2ccc3c(c2)OCCO3)c2ccc(F)cc2)CC1 (stereo not given)	-2%	-9%	?	10%	-1%	i
O=C1[C@@H]2[C@H](C(=O)N1CC(O)COCc1ccccc1)C1C=C[C@H]2C1 (stereo not given in full)	·	0%	2%	-2%	12%	1%
COc1ccc(-c2noc(CCC(=O)NC3CCN(Cc4ccccc4)CC3)n2)cc1	-6%	-12%	?	1%	-28%	i
CCCCN1C(=O)C(CC(=O)NCc2cccc3ccccc23)CC(C(=O)N(C)C)=C1C (stereo not given)	·	4%	1%	0%	·	0%
Cc1ccc(C(C)C)cc1-n1nnc(-c2cccc(Cc3ccc4ccccc4c3)c2)c1C(C)O (stereo not given)	·	0%	3.5µM*	-1%	·	i
N#C/C(=N\Nc1ccc(Cl)cc1)C(N)=S	-6%	?	?	-6%	-35%	-26%
C[C@@H]1CN([C@@H](C)CO)C(=O)Cc2cc(NC(=O)Nc3ccc(C(F)(F)F)cc3)ccc2O[C@@H]1CN(C)S(=O)(=O)c1ccc(Cl)cc1	-15%	?	5.6µM*	-5%	-4%	-15%
Cc1ccc2c(c1)-n1c(nc3ccccc3c1=O)C(CC(C)C)NC2=O (stereo not given)	0%	·	·	·	·	·
O=[N+]([O-])c1ccc(-[n+]2ccc3ccccc3c2)c([N+](=O)[O-])c1	-9%	13µM*	?	-10%	?	-47%
CCN(CC)S(=O)(=O)c1ccc(N2CCc3ccccc3C2)nc1	-4%	3%	?	5%	-47%	-1%
CCC(C)n1c(SCC(=O)Nc2cc(C(C)(C)C)nn2-c2ccccc2)nc2ccccc2c1=O (stereo not given)	-9%	0%	11µM*	12%	1%	-7%
